Source: PubChem BioAssay (NCATS)
Records with an inconclusive call do not appear. Activity calls are given as the source filed them. Unless noted, calls come from the whole dose curve; as a rule, active = well fitted curve in the direction sought with a large enough effect; inconclusive = small, poorly fitted or top-dose-only effect, or another doubt; inactive = no such curve, though single readings can be large; an effect the other way counts as inactive or inconclusive.

What was measured:
[1] = biological target: Lysosomal acid glucosylceramidase (Homo sapiens) (UniProt P04062); assay: Glucocerebrosidase-p2 (AID 348; in the data active = potency below about 10 µM; note: potency is the fitted concentration of half-maximal effect); settings: purified GBA, blue fluorogenic substrate, 40 min
Sequence of Lysosomal acid glucosylceramidase (Homo sapiens) (P04062 whole entry, looked up): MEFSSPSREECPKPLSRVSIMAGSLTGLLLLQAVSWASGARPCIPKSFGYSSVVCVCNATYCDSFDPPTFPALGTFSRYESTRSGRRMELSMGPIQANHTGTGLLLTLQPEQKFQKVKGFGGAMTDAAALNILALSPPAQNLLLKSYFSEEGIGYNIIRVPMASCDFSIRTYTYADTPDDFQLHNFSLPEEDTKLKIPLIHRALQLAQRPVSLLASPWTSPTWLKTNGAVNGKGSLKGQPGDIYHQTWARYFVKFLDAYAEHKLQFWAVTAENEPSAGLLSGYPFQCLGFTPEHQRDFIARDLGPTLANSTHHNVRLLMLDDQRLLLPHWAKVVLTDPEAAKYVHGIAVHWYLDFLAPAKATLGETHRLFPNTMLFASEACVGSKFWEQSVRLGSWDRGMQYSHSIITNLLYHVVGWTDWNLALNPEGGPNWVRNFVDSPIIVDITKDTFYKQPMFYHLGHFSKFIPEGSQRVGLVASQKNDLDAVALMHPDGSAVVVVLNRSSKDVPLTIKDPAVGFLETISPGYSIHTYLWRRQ
Outline: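 Normal human glucocerebrosidase (0.2 nM) with blue fluorogenic substrate (80 uM final) in citrate/phosphate pH 5.9 with 10mM sodium taurocholate, 0.01% tween-20; 40 min RT, NaOH/glycine stop; fluorescence Ex 365/Em 440; AC50 from a titration from 0.6 nM upwards.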

[2] = AP1 Signaling Pathway (AID 357; active = well fitted curve in either direction with a large enough effect, not every such curve was filed as active;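 note: ME-180 reporter cells stimulated with EGF at its EC50 level; % is set by controls: 0 for no effect and ±100 for the full control effect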); settings: ME-180 AP-1-bla reporter, EGF-induced, beta-lactamase ratio, 5 h; at 7.69 µM (top of the series) unless noted
Outline: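 First, ME-180 AP-1-bla cells were cultured overnight at 37 °C in low-serum Opti-MEM. Next, titrated compounds with EC50 EGF were incubated 5 hours. Finally, CCF4 was added for 2.5 hours and the 460/530 nm ratio recorded.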

[3] = Stat Signaling Pathway (AID 446; active = well fitted curve in either direction with a large enough effect, not every such curve was filed as active;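 note: ME-180 cervical cancer cells given 40 pM IL-6 alongside compound; SIE-controlled beta-lactamase reporter measured as 460/530 nm FRET emission ratio; % is set by controls: 0 for no effect and ±100 for the full control effect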); settings: ME-180 (cervical carcinoma) SIE beta-lactamase reporter, IL-6 stimulated, 5 h; at 7.69 µM (top of the series) unless noted
Outline: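 Compound effects on IL-6-induced STAT reporter activity were measured in ME-180 cells. After overnight culture, cells were co-treated with 40 pM IL-6 for 5 hrs before beta-lactamase substrate loading at room temperature.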

[4] = biological target: 3',5'-cyclic-AMP phosphodiesterase 4B (Homo sapiens) (UniProt Q07343); assay: qHTS Assay for Inhibitors of PDE-IV (AID 607; active = well fitted activation curve with a large enough effect in the main read-out, with a control signal flat, not every such curve was filed as active; note: % of control where 0% means no effect); settings: HEK293 ACTOne CNG channel cells, membrane potential fluorescence; series mostly up to 22.9 µM
Sequence of 3',5'-cyclic-AMP phosphodiesterase 4B (Homo sapiens) (Q07343 whole entry, looked up): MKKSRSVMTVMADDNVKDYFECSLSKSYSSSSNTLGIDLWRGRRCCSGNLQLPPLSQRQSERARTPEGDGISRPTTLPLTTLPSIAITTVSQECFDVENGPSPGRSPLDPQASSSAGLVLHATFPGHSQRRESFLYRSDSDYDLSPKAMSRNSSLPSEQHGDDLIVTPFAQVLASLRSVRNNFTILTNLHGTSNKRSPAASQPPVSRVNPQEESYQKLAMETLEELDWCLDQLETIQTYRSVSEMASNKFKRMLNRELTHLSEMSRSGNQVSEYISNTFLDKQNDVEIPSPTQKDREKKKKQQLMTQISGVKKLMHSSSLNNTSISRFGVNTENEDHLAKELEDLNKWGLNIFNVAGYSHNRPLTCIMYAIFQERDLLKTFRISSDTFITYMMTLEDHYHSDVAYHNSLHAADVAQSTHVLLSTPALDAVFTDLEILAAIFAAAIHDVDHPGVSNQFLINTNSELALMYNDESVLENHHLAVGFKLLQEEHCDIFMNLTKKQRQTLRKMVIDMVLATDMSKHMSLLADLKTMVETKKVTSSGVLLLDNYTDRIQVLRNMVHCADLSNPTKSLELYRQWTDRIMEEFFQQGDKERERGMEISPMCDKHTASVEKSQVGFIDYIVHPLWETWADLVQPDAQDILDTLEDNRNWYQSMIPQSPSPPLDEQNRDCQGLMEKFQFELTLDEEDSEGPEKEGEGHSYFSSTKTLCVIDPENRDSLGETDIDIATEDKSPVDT
Outline: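 ACTOne HEK293 cells carry a modified cAMP-gated CNG channel and express endogenous PDE4; plated 1000 cells/well, compounds up to 22.9 uM final. Membrane-potential dye fluorescence (ex 535/em 590) was read; parental cells received 10 uM forskolin + 100 uM RO 20-1724.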

[5] = biological target: ATP-dependent 6-phosphofructokinase (Trypanosoma brucei brucei) (UniProt O15648); assay: qHTS Assay to Find Inhibitors of T. brucei phosphofructokinase: hit validation (AID 492961);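 note: luminescence reports ADP formed as PFK phosphorylates fructose-6-phosphate with ATP; % is set by controls: 0 for no effect and ±100 for the full control effect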; settings: T. brucei PFK, ADP-Glo luminescence; series mostly up to 51.4 µM
Sequence of ATP-dependent 6-phosphofructokinase (Trypanosoma brucei brucei) (O15648 whole entry, looked up): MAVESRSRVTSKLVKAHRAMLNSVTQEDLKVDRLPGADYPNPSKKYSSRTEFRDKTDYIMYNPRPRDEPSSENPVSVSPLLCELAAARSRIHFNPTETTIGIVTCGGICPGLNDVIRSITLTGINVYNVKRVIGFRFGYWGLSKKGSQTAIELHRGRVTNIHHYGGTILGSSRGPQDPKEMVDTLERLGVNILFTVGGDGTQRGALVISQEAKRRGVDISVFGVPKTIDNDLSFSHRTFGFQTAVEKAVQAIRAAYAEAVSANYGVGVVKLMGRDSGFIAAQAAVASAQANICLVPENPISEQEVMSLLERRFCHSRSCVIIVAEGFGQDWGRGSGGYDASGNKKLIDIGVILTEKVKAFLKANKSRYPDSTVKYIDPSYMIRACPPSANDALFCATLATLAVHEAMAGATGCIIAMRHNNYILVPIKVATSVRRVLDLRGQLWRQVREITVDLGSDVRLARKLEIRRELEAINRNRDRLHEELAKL
Outline: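 PFK 1.25 nM, F6P 0.5 mM, ATP 0.1 mM, MgCl2 5 mM, 0.1 M TEA pH 8.0, Tween20 0.01%, BSA 0.1%; 45 min RT. ADP-Glo two-step detection, luminescence. qHTS titration; curve fitting with curve-class categorization.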

[6] = biological target: Luciferin 4-monooxygenase (Photinus pyralis) (UniProt P08659); assay: Biochemical firefly luciferase enzyme assay for NPC (AID 624030);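 note: purified P. pyralis luciferase at 10 nM with luciferin and ATP substrate; 0% = DMSO and -100% = full luciferase inhibition by PTC124 control; nearly all actives have a fitted effect of over 70% in size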; settings: purified P. pyralis luciferase, luminescence, 5 min; series mostly up to 58.6 µM
Sequence of Luciferin 4-monooxygenase (Photinus pyralis) (P08659 whole entry, looked up): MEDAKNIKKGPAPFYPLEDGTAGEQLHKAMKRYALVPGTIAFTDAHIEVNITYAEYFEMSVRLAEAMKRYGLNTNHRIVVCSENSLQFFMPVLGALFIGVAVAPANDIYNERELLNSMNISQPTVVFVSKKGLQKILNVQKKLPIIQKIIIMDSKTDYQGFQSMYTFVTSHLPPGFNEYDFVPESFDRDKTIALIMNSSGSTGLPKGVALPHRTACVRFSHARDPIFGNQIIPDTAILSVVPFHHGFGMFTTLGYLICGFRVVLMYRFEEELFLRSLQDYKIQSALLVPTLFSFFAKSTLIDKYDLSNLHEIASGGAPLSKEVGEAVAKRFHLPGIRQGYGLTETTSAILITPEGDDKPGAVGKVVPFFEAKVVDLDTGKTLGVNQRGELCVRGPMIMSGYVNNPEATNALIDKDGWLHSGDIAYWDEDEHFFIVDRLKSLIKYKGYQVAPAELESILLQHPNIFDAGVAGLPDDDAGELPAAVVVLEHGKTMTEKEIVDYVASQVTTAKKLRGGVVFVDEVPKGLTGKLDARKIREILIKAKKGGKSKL
Outline: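 Counter-screen for direct inhibition of the luciferase enzyme by approved-drug library compounds, run at 10 nM enzyme in 50 mM Tris acetate (final). Luminescence was read within 5 min of enzyme-buffer addition and normalized to PTC124 versus DMSO (0%).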

[7] = S16 Schwann cell viability assay (CellTiter-Glo assay) (AID 624031); settings: S16 rat Schwann cells viability, 24 h; series mostly up to 57.5 µM;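 note: cellular ATP luminescence as a viability measure; plate controls were DMSO-treated cells for no effect and cell-free wells for full effect; nearly all actives have a fitted effect of over 70% in size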
Outline: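 Luminescent ATP read-out (CellTiter-Glo) after 24 h compound exposure of native S16 rat Schwann cells at 37 °C. Signals were normalized between cell-free wells and DMSO-treated cells, set as 0% activity.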

[8] = S16 Schwann cell PMP22 intronic element firefly luciferase assay (AID 624032); settings: S16 rat Schwann cells, PMP22 element FLuc, 24 h; series mostly up to 57.5 µM;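 note: plate controls were DMSO for no effect and PTC124 positive control mean for full effect; nearly all actives have a fitted effect of over 30% in size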
Outline: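 Rat S16 Schwann cells stably carrying a PMP22 intronic element-driven Fluc reporter were seeded overnight, then exposed to compounds for 24 h at 37 °C. Luminescence was normalized to PTC124 (positive control) and DMSO (0% activity).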

[9] = S16 Schwann cell PMP22 intronic element beta-lactamase assay (AID 624044; calls by dose curve;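 note: 0% = DMSO and -100% = potassium clavulanate positive control; nearly all actives have a fitted effect of over 15% in size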); settings: S16 rat Schwann cells, PMP22 element beta-lactamase FRET, 24 h; series mostly up to 38.3 µM
Outline: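 Beta-lactamase reporter under a PMP22 intronic regulatory element in stable S16 rat Schwann cells; 24 h compound exposure. 460 nm blue signal normalized between DMSO (0%) and potassium clavulanate, with 535 nm FRET tracking viability; curves classed by r2 and response.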

[10] = qHTS profiling for inhibitors of Plasmodium falciparum proliferation (AID 504749);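 note: 0% = DMSO vehicle and full inhibition = artemisinin control; nearly all actives have a fitted effect of over 60% in size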; settings: P. falciparum in erythrocytes, SYBR Green DNA, 72 h, at 28.7 µM (top of the series)
Outline: (§1)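 Quantitative HTS: compounds pinned into medium, infected erythrocytes added (0.3% parasitemia, 2.5% hematocrit), 72 h culture at 37 C under 5% CO2. Saponin/Triton lysis with SYBR Green I, overnight RT, then fluorescence read.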

3D7 = assay: as above; settings: P. falciparum in erythrocytes, SYBR Green DNA, 72 h; series mostly up to 28.7 µM
Outline: as §1

7G8 = assay: as above; settings: P. falciparum in erythrocytes, SYBR Green DNA, 72 h; series mostly up to 28.7 µM
Outline: as §1

AA1029 = assay: as above; settings: P. falciparum in erythrocytes, SYBR Green DNA, 72 h; series mostly up to 28.7 µM
Outline: as §1

AS120 = assay: as above; settings: P. falciparum in erythrocytes, SYBR Green DNA, 72 h; series mostly up to 28.7 µM
Outline: as §1

ATS189 = assay: as above; settings: P. falciparum in erythrocytes, SYBR Green DNA, 72 h; series mostly up to 28.7 µM
Outline: as §1

ATS95 = assay: as above; settings: P. falciparum in erythrocytes, SYBR Green DNA, 72 h; series mostly up to 28.7 µM
Outline: as §1

C2A = assay: as above; settings: P. falciparum in erythrocytes, SYBR Green DNA, 72 h; series mostly up to 28.7 µM
Outline: as §1

CP185 = assay: as above; settings: P. falciparum in erythrocytes, SYBR Green DNA, 72 h; series mostly up to 28.7 µM
Outline: as §1

CP191 = assay: as above; settings: P. falciparum in erythrocytes, SYBR Green DNA, 72 h; series mostly up to 28.7 µM
Outline: as §1

CP192 = assay: as above; settings: P. falciparum in erythrocytes, SYBR Green DNA, 72 h; series mostly up to 28.7 µM
Outline: as §1

CP194 = assay: as above; settings: P. falciparum in erythrocytes, SYBR Green DNA, 72 h; series mostly up to 28.7 µM
Outline: as §1

CP201 = assay: as above; settings: P. falciparum in erythrocytes, SYBR Green DNA, 72 h; series mostly up to 28.7 µM
Outline: as §1

CP203 = assay: as above; settings: P. falciparum in erythrocytes, SYBR Green DNA, 72 h; series mostly up to 28.7 µM
Outline: as §1

CP211 = assay: as above; settings: P. falciparum in erythrocytes, SYBR Green DNA, 72 h; series mostly up to 28.7 µM
Outline: as §1

CP215 = assay: as above; settings: P. falciparum in erythrocytes, SYBR Green DNA, 72 h; series mostly up to 28.7 µM
Outline: as §1

CP217 = assay: as above; settings: P. falciparum in erythrocytes, SYBR Green DNA, 72 h; series mostly up to 28.7 µM
Outline: as §1

CP237 = assay: as above; settings: P. falciparum in erythrocytes, SYBR Green DNA, 72 h; series mostly up to 28.7 µM
Outline: as §1

CP238 = assay: as above; settings: P. falciparum in erythrocytes, SYBR Green DNA, 72 h; series mostly up to 28.7 µM
Outline: as §1

CP247 = assay: as above; settings: P. falciparum in erythrocytes, SYBR Green DNA, 72 h; series mostly up to 28.7 µM
Outline: as §1

CP250 = assay: as above; settings: P. falciparum in erythrocytes, SYBR Green DNA, 72 h; series mostly up to 28.7 µM
Outline: as §1

CP252 = assay: as above; settings: P. falciparum in erythrocytes, SYBR Green DNA, 72 h; series mostly up to 28.7 µM
Outline: as §1

CP256 = assay: as above; settings: P. falciparum in erythrocytes, SYBR Green DNA, 72 h; series mostly up to 28.7 µM
Outline: as §1

CP260 = assay: as above; settings: P. falciparum in erythrocytes, SYBR Green DNA, 72 h; series mostly up to 28.7 µM
Outline: as §1

CN1[C@@H]2CC(OC(=O)[C@@H](CO)c3ccccc3)C[C@@H]1[C@H]1O[C@H]12 (some centres undefined)
inactive: Potency [1] > 11.4 µM | activity change, negative = inhibition [2] 20.3% | activity, negative = inhibition [3] 6.14% | Potency [4] | outcome [5] | outcome [6] | Potency [7] | Potency [8] | outcome [9] | activity, negative = inhibition ([10]; parasite line A) 11.4% | activity, negative = inhibition ([10]; parasite line B) 4.71% | Potency (3D7) | Potency (7G8) | Potency (AA1029) | Potency (AS120) | Potency (ATS189) | Potency (ATS95) | Potency (C2A) | Potency (CP185) | Potency (CP191) | Potency (CP192) | Potency (CP194) | Potency (CP201) | Potency (CP203) | Potency (CP211) | Potency (CP215) | Potency (CP217) | Potency (CP237) | Potency (CP238) | Potency (CP247) | Potency (CP250) | Potency (CP252) | Potency (CP256) | Potency (CP260)
